This is one part of a sample in which hits are shown more often than they occur.
Dicer inh = inhibitors of human Dicer processing of pre-microRNA; AID 1347074; hit rate 6% among 47,000; z-score at 25 µM; cat-ELCCA pre-miR-21 Dicer processing, chemiluminescence; stronger effect = higher value; in the data active means z-score above about 3, passing the limit was not always enough;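 further: higher signal means more uncleaved substrate so more Dicer inhibition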
Each line names hits and unclear results; the compound was inactive in the other large screens.

O=C(Nc1cc2cc([N+](=O)[O-])ccc2oc1=O)c1ccc(Cl)c(Cl)c1	none
COc1ccc(NC(=O)CSCC(=O)O)c(N2CCOCC2)n1	none
CCN(C(=O)c1cnccc1C(F)(F)F)c1cccc(C)c1C	none
COC(=O)c1csc(S(=O)(=O)N=S(C)(=O)c2ccc(C(F)(F)F)cn2)c1OC (centres undefined)	none
O=C1CCCC2=C1C(c1ccc(F)cc1)C1C(=O)c3ccccc3C1=N2 (centres undefined)	none
O=C(Cn1nc(C(F)(F)F)c2c1CCC2)Nc1cccc(Cl)c1	none
COc1ccc(-c2cc3ccccc3c(=O)o2)cc1	none
Cc1cnc(NC(=O)c2ccccc2)c(Br)c1	none
COc1ccc(Br)cc1C1Nc2ccc(C)cc2-c2cc(C)nn21 (centres undefined)	Dicer inh 3.5
COc1ccc(O)c(C2=NN3C(C2)c2cccc(OC)c2OC3c2cccnc2)c1 (centres undefined)	none
COc1cc(/C=C2\N=C(SC)SC2=O)ccc1OCc1ccccc1	none
COC(=O)c1cc(-c2nc(C)cs2)c(SC)s1	none
CC1=C(C(=O)OCCOc2ccccc2)C(c2cccnc2)C2=C(CC(C)(C)CC2=O)N1 (centres undefined)	Dicer inh 3.5
COc1cccc(SCC(=O)NCCSCc2ccco2)c1	none
Nc1nonc1-c1nc2ccccc2n1Cc1ccccc1Cl	none
Clc1ccccc1C1Nc2ccccc2O1 (centres undefined)	none
Brc1ccc(SCCc2ccncc2)cc1	none
Cc1ccc(S(=O)(=O)Nc2nc(-c3ccc(C)c(Cl)c3)c(C)s2)cc1	Dicer inh 3.3
COc1ccc(C2CC(=O)C3=C(C2)Nc2ccccc2NC3c2ccccc2OC(C)C)cc1OC (centres undefined)	none
COc1ccc(C2C3C(=O)NC(=O)C3ON2c2ccccc2)cc1 (centres undefined)	none
Cc1cc(Cl)ccc1NNC(N)=S	none
COc1cccc(O)c1C1=Nc2ccccc2SC(c2ccccc2)C1 (centres undefined)	none
CSc1sc(-c2ccnc(SCCS(=O)(=O)c3ccc(Cl)cc3)n2)c(-c2ccccc2)c1C#N	none
CC(=O)C(C)(CCC(=O)O)CCC(=O)O	none
COc1ccc2cc(CCC(C)=O)ccc2c1	none
CCC(C)Sc1sc(C(=O)O)c(-c2ccc(Cl)cc2)c1C#N (centres undefined)	none
CCCCCCNc1nc2c(c(=O)[nH]c(=O)n2C)n1C(C)C	none
CCOC(=O)c1sc(SC(C)CC)c(C#N)c1-c1ccc(Cl)cc1 (centres undefined)	none
COc1cccc(NC(=O)Nc2nnc(COc3ccc(F)cc3)s2)c1	Dicer inh 4.4
Nc1nonc1-c1nc2ccccc2n1CC(=O)N1CCN(c2ccc(F)cc2)CC1	Dicer inh 3.4
COc1cccc(N2CC(=O)N(N)CC2=O)c1	Dicer inh 3.8
COC(=O)c1sc(-c2ccc(Cl)cc2)cc1NC(=O)Nc1cccs1	Dicer inh 3.4
Fc1ccc(Cn2nnc(-c3ccccc3Cl)n2)cc1	none
CN1CCc2c(sc3[nH]c(=S)n(-c4ccccc4)c(=O)c23)C1	none
CC(C)(C)c1cn2nc(C(C)(C)C)sc2n1	none
O=C(Nc1nnc(Sc2ccnc3cc(Cl)ccc23)s1)c1sc2ccccc2c1Cl	none
O=c1c(O)c(-c2ccc(O)c(O)c2)oc2cc(O)cc(O)c12	none
C=CCNC(=O)C(=O)NCCc1c[nH]c2ccccc12	Dicer inh 3.7
CCCCSC1=C(C#N)C(c2ccccc2Cl)CC(=O)N1 (centres undefined)	none
CNCCNS(=O)(=O)c1ccc(N2C(=O)CC3(CCCC3)C2=O)c(Cl)c1	none
COCCOC(=O)Cn1nnc2sc3c(c2c1=O)CCC(C)C3 (centres undefined)	none
COC(=O)CSC1=C(C#N)C(=O)NC(c2ccc(OC)c(OC)c2)S1 (centres undefined)	none
Cc1sc2nc(SCC(=O)N3CCCCC3)[nH]c(=O)c2c1C	none
O=C1CC(c2ccccc2Cl)Cc2c1cnn2-c1nc2ccccc2[nH]1 (centres undefined)	none
CCOc1ccc(-c2n[nH]c(C)c2-c2ccccc2)c(O)c1	Dicer inh 5.1
O=C(O)CCCNc1nc(Cl)nc(N2CCCCC2)n1	Dicer inh 5.7
COc1nc(C)c(-c2csc(C)n2)cc1C#N	none
Cc1ccc2oc(C(=O)O)cc(=O)c2c1	none
COc1ccc(C(=O)CC2(O)C(=O)Nc3ccccc32)c(OC)c1 (centres undefined)	none
CC1CCN(C(=O)Cn2nnc3sc4c(c3c2=O)CCCC4)CC1	Dicer inh 3.5
COC(=O)C1=C(C)NC2=C(C(=O)CC(c3ccc(Cl)cc3)C2)C1c1ccccc1Cl (centres undefined)	Dicer inh 3.4
CC(C)(C)OC(=O)N[C@@H](Cc1ccccc1)C(=O)OCc1ccc(CC(=O)O)cc1	none
CCOC(=O)NNC(=S)NC(C)CC (centres undefined)	none
CC1(C)CC(=O)C2=C(C1)N(Cc1ccccc1)CN(Cc1ccco1)C2	none
Cn1c(C(=O)N/N=C/c2ccccc2Cl)cnc1SCc1ccc(Cl)cc1	none
COc1ccccc1OCCSc1nnc2[nH]c(=O)cc(N)n12	none
CCc1cc(C(=O)c2ccc(OC)cc2)c(NC(=O)Nc2ccc(F)cc2)s1	none
CCCCNC(=O)Oc1ccc(C2=NCCS2)cc1	none
COCCNS(=O)(=O)c1ccc(C)c(-c2nnc3c4ccccc4c(C)nn23)c1	none
COc1ccccc1C(=O)CC1(O)C(=O)N(Cc2ccccc2)c2ccc(Br)cc21 (centres undefined)	none
CC(C)(C)C(=O)NC(=O)Nc1cc(C(F)(F)F)ccc1Cl	Dicer inh 4.1
COC(=O)c1c(NC(=O)CCCOc2ccc(Cl)cc2)sc2c1CCC2	none
Cc1nn(-c2ccccc2)nc1C(=O)c1c(C(C)(C)C)[nH]n(-c2ccccc2)c1=O	none
O=C(NCc1ccc2c(c1)OCO2)NC1CCCCC1	none
CNC(=O)NNc1ccc(-c2csnn2)cc1	none
O=C(Nc1ccccc1)Nc1nc(-c2ccc(F)c(F)c2)cs1	none
CC[C@H](C)[C@H](NC(=O)OCC1c2ccccc2-c2ccccc21)C(=O)O	none
CC1CCC2C(=O)N(c3cccc(O)c3)C(=O)C2C1 (centres undefined)	none
C=CCSc1n[nH]c(=O)n1C1CCCCC1	none
CCc1ccc(CNCc2ccc3c(c2)OCO3)cc1	none
CC(=O)Cn1cnc2c(sc3nc(C)cc(C)c32)c1=O	none
CSC(=S)N(C)NC(=O)Nc1cccc(Cl)c1	none

Bioassay records as filed in PubChem BioAssay.
